Consider 19 compounds from PubChem BioAssay (NCATS).

“And” between values parts separate entries of the source, which are not always exact repeats. Equal values may be shown once. Unmarked numbers belong to inactive results. Results filed as inconclusive are left out. The source made the active and inactive calls. Unless noted, calls come from the whole dose curve; as a rule, active = well fitted inhibition curve with a large enough effect; inconclusive = small, poorly fitted or top-dose-only effect; inactive = flat fitted curve, though single readings scatter. Where a SMILES comes first, the peptide text is derived from it. Bridges are numbered along the chain shown (N, C = ends). [ ]: non-standard residue; d: D form. The star is where a group is joined. ξ: configuration not given here. d(aThr) = C[C@@H](O)[C@@H](N)C(=O)O; ξThr(3R) = C[C@@H](O)C(N)C(=O)O; X3 = CC[C@@H](C)CCCCC(=O)*; dDab = NCC[C@@H](N)C(=O)O

Test [1] can be described thus: Drug repurposing screens with cells derived from glioblastoma tumor samples (AID 1345199). For activity, negative = cell killing: % is set by controls: 0 for no effect and ±100 for the full control effect. Note: nearly all actives have a fitted effect of over 40% in size. Note: potency is the fitted concentration of half-maximal effect. The following applies: GBM patient neurospheres viability, ATP luminescence, 48 h. Summed up: (§1)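 Four patient lines of CD133+ GBM neurospheres were screened at several concentrations; hits were retested in those lines plus three slower-growing GBM lines, using 48-hour treatment and ATP-based viability.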

In the next test the test system is astro (control astrocytes). The test is described as above. The following applies: viability, ATP luminescence, 48 h; series mostly up to 45.9 µM. An outline of the steps: as §1
For test [2], the target named is Nuclear receptor subfamily 1 group I member 2 (Rattus norvegicus) (UniProt Q9R1A7). The experiment in a line: qHTS assay for small molecule activators of the rat pregnane X receptor (rPXR) signaling pathway (AID 651751; call rule not given here; note: 0% is about no effect). The following applies: rPXR reporter cells, luciferase (One-Glo), 24 h. For orientation: Quantitative high-throughput screening tests each substance at several concentrations.
Chain of Nuclear receptor subfamily 1 group I member 2 (Rattus norvegicus) (Q9R1A7 whole entry, looked up): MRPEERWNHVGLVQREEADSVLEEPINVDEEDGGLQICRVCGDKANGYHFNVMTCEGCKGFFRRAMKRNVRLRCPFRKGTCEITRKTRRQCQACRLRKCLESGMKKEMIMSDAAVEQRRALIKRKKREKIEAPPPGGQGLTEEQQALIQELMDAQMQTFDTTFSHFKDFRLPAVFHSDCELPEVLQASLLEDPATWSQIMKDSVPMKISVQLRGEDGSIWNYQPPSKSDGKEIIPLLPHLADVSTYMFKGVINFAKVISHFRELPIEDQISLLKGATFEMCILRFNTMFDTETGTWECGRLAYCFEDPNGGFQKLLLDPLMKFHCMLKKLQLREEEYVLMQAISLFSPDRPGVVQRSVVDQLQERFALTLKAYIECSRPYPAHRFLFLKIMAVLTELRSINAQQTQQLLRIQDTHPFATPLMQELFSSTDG

A short description of test [3]: qHTS assay for small molecule activators of the human pregnane X receptor (PXR) signaling pathway (AID 720659; call rule not given here; note: 0% is about no effect). The following applies: DPX-2 HepG2 CYP3A4-luciferase, 24 h; series mostly up to 92.3 µM.
Where [4] appears, read: at 45.9 µM (top of the series), tumour line B.
Where [5] appears, read: at 45.9 µM (top of the series), tumour line D.
Setting [6] is: at 46.1 µM (top of the series), tumour line C.

Turning to `OC[C@H]1O[C@@](CO)(O[C@H]2O[C@H](CO)[C@@H](O)[C@H](O)[C@H]2O)[C@@H](O)[C@@H]1O`, the activity, negative = cell killing in test [1] (setting [4]) is -5.09%; in test [1] (setting [5]), -14.4%; in test [1] (setting [6]), -22.3%. In the test with astro, the Potency result was “inactive”. Moreover, the max response in test [2] is 1.07%. The call in test [3] was inactive.

For the compound `Cc1cccc(C)c1NC(=O)C1CCCCN1C` (stereo not drawn), the activity, negative = cell killing in test [1] (setting [4]) was -7.34%; in test [1] (setting [6]), 2.03%. In addition, in the test on astro, the Potency result is “inactive”.

For the compound `NCCO/C=C/[C@H](N)C(=O)O`, the activity, negative = cell killing was -6.64% in test [1] (setting [4]), 5.28% in test [1] (setting [5]) and 26.3% in test [1] (setting [6]). In the test with astro, the Potency entry was “inactive”. Also, the max response in test [2] is -1.31%.

With `CC[C@@H](C)CCCCC(=O)N[C@H](CCN)C(=O)N[C@@H](C(=O)N[C@H](CCN)C(=O)N[C@@H]1CCNC(=O)C([C@@H](C)O)NC(=O)[C@@H](CCN)NC(=O)[C@@H](CCN)NC(=O)[C@@H](CC(C)C)NC(=O)[C@@H](Cc2ccccc2)NC(=O)[C@@H](CCN)NC1=O)[C@@H](C)O` (stereo partly drawn) (X3-[dDab][d(aThr)][dDab][dDab][dDab][dF][dL][dDab][dDab][ξThr(3R)]; lactam 4-C), the activity, negative = cell killing is -10.3% in test [1] (setting [5]) and 4.35% in test [1] (setting [6]). Also, in the test on astro, the Potency entry is “inactive”.

Take `ClC(Cl)Cl`: the activity, negative = cell killing in test [1] (setting [4]) was 0.236%; in test [1] (setting [5]) it was -13.8%; in test [1] (setting [6]) it was -5.54%. The Potency entry in the test on astro is “inactive”. In addition, the max response in test [2] is -6.93%. Further, the compound was called inactive in test [3].

Consider `CC(C)(C)CC(C)(C)c1ccc(OCCO)cc1`, for which the activity, negative = cell killing in test [1] (setting [4]) was -26.2%; in test [1] (setting [6]), -20.5%. Moreover, the Potency is 10 µM (active) in test [1] (tumour line D) and 35.5 µM (active) in the test with astro (control astrocytes). Moreover, the max response in test [2] is -14.4%.

Consider `OC[C@H]1O[C@@H]2O[C@H]3[C@H](O)[C@@H](O)[C@@H](O[C@H]4[C@H](O)[C@@H](O)[C@@H](O[C@H]5[C@H](O)[C@@H](O)[C@@H](O[C@H]6[C@H](O)[C@@H](O)[C@@H](O[C@H]7[C@H](O)[C@@H](O)[C@@H](O[C@H]1[C@H](O)[C@H]2O)O[C@@H]7CO)O[C@@H]6CO)O[C@@H]5CO)O[C@@H]4CO)O[C@@H]3CO`, for which the activity, negative = cell killing in test [1] (setting [4]) was -13.8%; in test [1] (setting [5]) it was -5.74%; in test [1] (setting [6]) it was -2.87%. In addition, the Potency result in the test with astro was “inactive”. The max response in test [2] was 1.3% and 2.85%. For the same compound, the outcome in test [3] was inactive.

For the compound `C=C1c2c(Cl)ccc(O)c2C(O)=C2C(=O)[C@]3(O)C(O)=C(C(N)=O)C(=O)[C@@H](N(C)C)[C@@H]3[C@@H](O)[C@H]12`, the activity, negative = cell killing in test [1] (at 20 µM (top of the series), tumour line C) was 3.1%; in test [1] (at 21.2 µM (top of the series), tumour line D), -28.3%. Further, the Potency result in the test with astro is “inactive”.

Turning to `[O-][N+](=Nc1ccccc1)c1ccccc1`, the activity, negative = cell killing was -12.7% in test [1] (setting [4]), -9.27% in test [1] (setting [5]) and -6.88% in test [1] (setting [6]). Moreover, the Potency result in the test on astro was “inactive”. In addition, the compound was classed as inactive in test [3].

As for `C=C1CC[C@H](O)CC1=C/C=C1\CCC[C@]2(C)[C@@H]([C@H](C)CC[C@@H](O)C(C)(C)O)CC[C@@H]12`, the activity, negative = cell killing in test [1] (setting [4]) is -20.7%. Moreover, the Potency in test [1] (tumour line A) was 8.91 µM (active). Moreover, the Potency result in the test with astro was “inactive”.

For `CO[C@@H]1[C@H](OC(=O)/C=C/C=C/C=C/C=C/C(=O)O)CC[C@]2(CO2)[C@H]1[C@@]1(C)O[C@@H]1CC=C(C)C`, the activity, negative = cell killing is 2.14% in test [1] (setting [4]), -9.21% in test [1] (setting [5]) and 4.82% in test [1] (setting [6]). Also, in the test on astro, the Potency result is “inactive”. In test [2], the max response is -5.29%. Also, in test [3], the compound was classed as inactive.

Regarding `Oc1cccc(O)c1O`, the activity, negative = cell killing in test [1] (setting [4]) was -15.1%; in test [1] (setting [5]), 2.75%; in test [1] (setting [6]) it was 15.2%. The Potency result in the test on astro was “inactive”. Moreover, the max response in test [2] was -3.92%. Besides, the call in test [3] was inactive.

Consider `Cn1c(=O)c2c(ncn2CCOC(=O)C(C)(C)Oc2ccc(Cl)cc2)n(C)c1=O`, for which the activity, negative = cell killing is -17% in test [1] (setting [4]) and -18.4% in test [1] (setting [6]). The Potency entry in the test with astro was “inactive”.

`OCCOCCOCCO`: the values for the activity, negative = cell killing in test [1] (setting [4]), in test [1] (setting [5]) and in test [1] (setting [6]) were -6.55%, -3.68% and 4.43%, respectively. The Potency result in the test on astro is “inactive”. Besides, in test [2], the max response is 0.109% and -2.24%.

For the compound `C[C@@H]1C[C@H]2[C@@H]3CCC4=CC(=O)C=C[C@]4(C)[C@@]3(F)[C@@H](O)C[C@]2(C)[C@@]1(O)C(=O)COC(=O)c1cccc(S(=O)(=O)O)c1`, the activity, negative = cell killing is -14.3% in test [1] (setting [4]); -16.1% in test [1] (setting [5]); -5.39% in test [1] (at 46 µM (top of the series), tumour line A). The Potency result in the test on astro was “inactive”.

On to `CC1CCCCN1CCCOC(=O)c1ccccc1` (stereo not drawn), for which the results for the activity, negative = cell killing in test [1] (setting [4]), in test [1] (setting [5]) and in test [1] (setting [6]) were -12.2%, -13.7% and -1.82%, respectively. Moreover, the Potency result in the test with astro was “inactive”.

As to `C[C@]12CCC(=O)C[C@@H]1CC[C@@H]1[C@@H]2CC[C@]2(C)C=CC[C@@H]12`, the activity, negative = cell killing in test [1] (setting [4]) was -7.67%; in test [1] (setting [5]) it was -11.4%. Besides, the Potency in test [1] (tumour line A) was 20 µM (active). Moreover, the Potency result in the test with astro is “inactive”.

For `CO/N=C(/C(=O)N[C@@H]1C(=O)N2C(C(=O)O)=C(COC(N)=O)CS[C@H]12)c1ccco1`, the activity, negative = cell killing was 3.13% and -9.26% in test [1] (setting [4]); -9.35% and -16.7% in test [1] (setting [5]); 6.13% and -0.48% in test [1] (setting [6]). In the test with astro, the Potency entry is “inactive”. In test [2], the max response is -2.68%. Also, the result in test [3] was inactive.

Take `CCCCCCCCCCCCCCCCCC(=O)OC[C@@H](O)[C@H]1OC[C@H](O)[C@H]1O`: the activity, negative = cell killing in test [1] (setting [4]) was 3.83%; in test [1] (setting [5]), 2.86%; in test [1] (setting [6]), -1.68%. Besides, the Potency result with astro is “inactive”. The max response in test [2] is 2.96%.
